A selection: hits, their analogues and other compounds. The true share with any hit is near 21%.
Pf growth 96h: P. falciparum growth inhibition at 96 hours; P. falciparum luciferase reporter growth, 96 h; Potency, µM (top dose mostly 28.7 µM), most hits filed as inhibitors; 6.9% of 320,000 active; AID 504834
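Luminescence readout: decreased luciferase signal marks inhibited growth of reporter-expressing P. falciparum in infected red cells (2% hematocrit, 0.05% parasitemia final), exposed to compound two generations (96 h, 37 C, 5% CO2).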
Shiga inhibitor: Shiga toxin inhibition; Vero cells, Shiga toxin protein synthesis inhibition reporter; inhibition, % at 38.7 µM; 9.2% of 290,000 active; AID 2315; in the data active = inhibition mostly above about 28%, no sharp cut-off; inactive = mostly below about 43%
Cycloheximide cs: counter-screen hit for Shiga toxin inhibitors, cycloheximide; max response, %; 12% of 300,000 active; cell reporter, cycloheximide protein synthesis inhibition counterscreen; AID 2314; in the data active = max response mostly above about 13%, no sharp cut-off; inactive = mostly below about 14%; note: read at 38.3 µM for the half of the compounds with a filed dose
SARS PLpro yeast: blocks SARS-CoV papain-like protease in a yeast assay; S. cerevisiae expressing SARS-CoV PLpro, growth rescue; Potency, µM (series often up to 32.9 µM), most hits filed as activators; 0.19% of 330,000 active; AID 485353; calls by dose curve; note: nearly all actives have a fitted effect of over 55% in size
NS1 inh: inhibitors of influenza NS1 protein function | 0.4% of 270,000 active | Potency, µM (top dose mostly 46.1 µM); calls by dose curve; note: actives are rising curves; nearly all actives have a fitted effect of over 50% in size
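In this qHTS, NS1 from influenza A is expressed in budding yeast, where it slows growth. Cells are switched from glucose to 2% galactose medium (pH 6.0, -URA), treated with compound, and growth recovery is read at OD600.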
Pf growth 48h: P. falciparum growth inhibition at 48 hours (one generation); P. falciparum luciferase growth in erythrocytes, 48 h; Potency, µM (top dose mostly 28.7 µM), most hits filed as inhibitors; 5.9% of 310,000 active
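Erythrocytes infected with P. falciparum carrying an integrated firefly luciferase reporter (2% hematocrit, 0.1% parasitemia final) were exposed to compounds in RPMI 1640 with 0.5% Albumax at 37 C, 5% CO2. Growth inhibition was scored as reduced luminescence.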
Of the large screens only hits and unclear results are named; the others gave an inactive call; ! = not active in a repeat. Unless noted, calls come from the whole dose curve; as a rule, active = well fitted inhibition curve with a large enough effect; inconclusive = small, poorly fitted or top-dose-only effect, or another doubt; inactive = no such curve, though single readings can be large or run the other way.

NNC(=O)CNS(=O)(=O)c1ccc([N+](=O)[O-])cc1	none
COc1ccc(-c2nnc(SCc3cccc(C#N)c3)o2)cc1	none (no result: Pf growth 96h)
Cc1cc(OCC(=O)NNC(=S)NCC2CCCO2)cc(C)c1Cl (stereo not drawn)	Cycloheximide cs 17
O=C(Nc1ccccc1N1CCOCC1)c1cc2c(s1)CCCCC2	Shiga inhibitor 52.7, Cycloheximide cs 39.7 (no result: NS1 inh)
O=C(Nc1nc2ccccc2[nH]1)c1ccc(OC(F)F)cc1	Shiga inhibitor 59, Cycloheximide cs 19
Cc1ccc(/C([O-])=C(/C(=S)NCc2ccc3c(c2)OCO3)[n+]2ccc(N(C)C)cc2)c(C)c1	none (no result: NS1 inh)
Cc1cccc2c1-c1sc(C(=O)NCCCN3CCC(C)CC3)cc1CO2	Pf growth 96h inconclusive, Pf growth 48h inconclusive
CCOc1ccc(/C=N/NC(=O)c2ccc(F)cc2)cc1CN1CC2CC(C1)c1cccc(=O)n1C2 (stereo not drawn)	Pf growth 48h 5.22µM (no result: Shiga inhibitor, Cycloheximide cs, NS1 inh)
O=C(Cn1cc2c(n1)CCCC2)Nc1ccccc1Br	none (no result: Pf growth 48h)
OC(c1ccccc1)(C1CCCCC1)C(CN1CCOCC1)c1ccccc1 (stereo not drawn)	Pf growth 48h 2.94µM
Cc1ccc(S(=O)(=O)N2CCN(C(=O)CC(C)n3nc(C)c(Cl)c3C)CC2)cc1C (stereo not drawn)	Pf growth 96h 12µM, Pf growth 48h inconclusive
O=[N+]([O-])c1ccc(Cl)c(/C=N/NC(=S)Nc2ccccc2)c1	Pf growth 96h inconclusive, Pf growth 48h inconclusive
CC(=O)[C@H]1CC[C@H]2[C@@H]3C=CC4=CC(=O)CC[C@@]4(C)[C@@H]3CC[C@]12C	Pf growth 48h inconclusive (no result: Shiga inhibitor, Cycloheximide cs, SARS PLpro yeast, NS1 inh)
CC(=O)c1ccc(S(=O)(=O)Nc2ccc(C(=O)N3CCC3)cc2)cc1	none (no result: Shiga inhibitor, Cycloheximide cs, NS1 inh)
c1ccc2c3c([nH]c2c1)-c1[nH]ncc1CC3	Pf growth 96h inconclusive
Cc1nc(N2CCOCC2)nc2c1CCC2	none (no result: NS1 inh)
CC(C)(C)c1cc(NC(=O)Nc2ccccc2)no1	Shiga inhibitor 70, Cycloheximide cs 33
CCOc1ccc(C(=O)NCC(=O)NNC(=O)CN(C)S(=O)(=O)c2ccc(Cl)cc2)cc1	none (no result: Shiga inhibitor, Cycloheximide cs, NS1 inh)
Oc1c(CNc2ccccc2)cc(COCc2ccccc2)c2cccnc12	Pf growth 96h 3.3µM, SARS PLpro yeast 4.5µM!, Pf growth 48h 1.2µM (no result: Shiga inhibitor, Cycloheximide cs, NS1 inh)
CC1(C)CC2CC(C)(CN2S(=O)(=O)c2ccc(C(=O)Nc3ccc(S(=O)(=O)N4CCOCC4)cc3)cc2)C1 (stereo not drawn)	Pf growth 96h inconclusive, Pf growth 48h 10.4µM
O=C(COc1ccccc1)Nc1ccc(Cl)cn1	Shiga inhibitor 62, Cycloheximide cs 62, Pf growth 48h inconclusive
O=C(NC(NC(=S)Nc1cccc(C(=O)O)c1)C(Cl)(Cl)Cl)OCc1ccccc1 (stereo not drawn)	Pf growth 96h inconclusive, Cycloheximide cs 19, NS1 inh inconclusive
Cc1ccc2c(c1)Cc1c(C(=O)NN3CCCCC3)nn(-c3ccc(Cl)cc3Cl)c1-2	none (no result: Pf growth 96h, SARS PLpro yeast, NS1 inh, Pf growth 48h)
COc1cccc(/C=N/n2c(COc3ccccc3)n[nH]c2=S)c1	none
CC(=O)Nc1ccc(/C=N/NC(N)=S)cc1	none (no result: SARS PLpro yeast, NS1 inh)
COc1ccc(OCC(=O)Nc2ccccc2O)cc1	Shiga inhibitor 75, Cycloheximide cs 36 (no result: Pf growth 48h)
CCCNC(=O)c1cccc(S(=O)(=O)N2CC3(C)CC2CC(C)(C)C3)c1 (stereo not drawn)	Pf growth 96h 13.1µM, Pf growth 48h inconclusive (no result: Shiga inhibitor, Cycloheximide cs, NS1 inh)
c1ccc(-c2noc(-c3ccccc3-c3ccccc3)n2)cc1	none (no result: Pf growth 96h)
Cc1c(-c2nc(-c3ccc(C(F)(F)F)cc3)no2)n(C)oc1=O	Shiga inhibitor 129, Cycloheximide cs 70
CC(=O)c1cccc(S(=O)(=O)N2CCCC(c3nc4c(nnn4Cc4ccccc4Cl)c(=O)[nH]3)C2)c1 (stereo not drawn)	Pf growth 48h inconclusive
CC(C)(C)NS(=O)(=O)c1ccc(NC(=S)NC(=O)C2CCC2)cc1	Pf growth 96h inconclusive
Cc1ccccc1COc1ccc(-c2nn[nH]n2)cc1	Shiga inhibitor 32, Cycloheximide cs 27
Cc1c(C(=O)Nc2ccc3c(c2)OCCO3)sc2nc(-c3ccccc3)cn12	Pf growth 96h inconclusive, Pf growth 48h inconclusive
CC(C)CCNC(=O)NC(=O)COc1ccccc1C#N	Shiga inhibitor 29.6, Cycloheximide cs 18.6
N#Cc1ccccc1OCC(=O)NCC1(N2CCCCC2)CCCCC1	Pf growth 48h 3.29µM
CCOc1ccc(C(C)=O)cc1COc1ccc(-n2cnnn2)cc1	none
Cc1noc(C)c1CSc1nc2ccccc2s1	none
Cc1cccc(CCN(CC(=O)NCc2ccc(F)cc2)C(=O)c2csnn2)c1	none
CC(C(=O)Nc1ccc2c(c1)OCCO2)N1Cc2ccccc2C1=O (stereo not drawn)	Cycloheximide cs 21.2
COc1ccc(-c2cc(-c3ccccc3)n[nH]2)c(O)c1	Shiga inhibitor 82.3, Cycloheximide cs 31.6
O=C(/C=C/c1ccccc1)NNC(=O)c1cccnc1	none
CC(Oc1cc2oc(=O)c3c(c2cc1Cl)CCC3)C(=O)NC1CC(C)(C)NC(C)(C)C1 (stereo not drawn)	Pf growth 96h inconclusive, SARS PLpro yeast inconclusive, Pf growth 48h 13µM
O=C(COc1ccccc1[N+](=O)[O-])NCC1(N2CCCCC2)CCCCC1	none (no result: Shiga inhibitor, Cycloheximide cs, NS1 inh)
Cc1ccc(S(=O)(=O)c2nc(-c3ccccc3)oc2SCC(=O)NCC2CCCO2)cc1 (stereo not drawn)	Pf growth 96h 11.7µM, Pf growth 48h 10.4µM
Cc1oncc1C(=O)Nc1ccc2ccccc2c1	Shiga inhibitor 89.0, Cycloheximide cs 34.1
Cc1cccn2c(=O)c3cc(C(=O)NCCN4CCOCC4)n(C)c3nc12	Pf growth 96h inconclusive, Shiga inhibitor 58.9, Cycloheximide cs 37.4
O=C1C2C3C=CC(C4CC34)C2C(=O)N1Cc1ccco1 (stereo not drawn)	none
O=C1CCc2cc(NS(=O)(=O)c3ccc(Cl)cc3)cc3c2N1CC3	Pf growth 96h inconclusive (no result: Shiga inhibitor, Cycloheximide cs, SARS PLpro yeast, NS1 inh)
CC(=O)c1cc(-c2ccccc2)n(CCC(=O)NC(C)(C)C)c1C	Pf growth 96h inconclusive (no result: NS1 inh)
COC(=O)C1=C(c2ccc(F)cc2F)C[C@@H]2CC[C@H]1N2C(=O)N1CCC(O)(c2ccc(Cl)cc2)CC1	Pf growth 96h inconclusive, Pf growth 48h 9.3µM (no result: Shiga inhibitor, Cycloheximide cs, NS1 inh)
CC(C)C(=O)Nc1ccc(C(=O)Nc2nnc(C(C)C)s2)cc1	Shiga inhibitor 44.3
O=C(COc1ccccc1[N+](=O)[O-])NCCC1=CCCCC1	none (no result: NS1 inh)
CCOC(=O)C1=C(C)NC2=C(C(=O)C(C(=O)OCC)C(c3ccc(OC)cc3)C2)C1c1ccccn1 (stereo not drawn)	Pf growth 48h inconclusive
COc1ccc(NC(=O)c2ccccc2NC(=O)CSc2ccc(Cl)cc2)cc1	Pf growth 96h inconclusive
CCOc1ccc(/C=N/Nc2nc(C)cs2)c(O)c1	Shiga inhibitor 57.8, Cycloheximide cs 49.1, Pf growth 48h inconclusive
Cc1ccc(-c2nc(-c3cccnc3)sc2CC(=O)Nc2ccc3nc(C)sc3c2)cc1	Pf growth 96h 13µM, Pf growth 48h inconclusive
COc1ccc(NC(=O)c2ccco2)cc1NC(=O)COc1ccccc1	none
O=C1CCCN1c1ccc(S(=O)(=O)Oc2ccc(Cl)cc2)cc1[N+](=O)[O-]	none
COc1ccc2c(c1O)C(=O)c1ccccc1C2=O	none
CC(C)Oc1ccc(S(=O)(=O)N2CCOCC2)cc1NC(=O)C1COc2ccccc2O1 (stereo not drawn)	Pf growth 96h 12µM, Pf growth 48h 12µM (no result: Shiga inhibitor, Cycloheximide cs, NS1 inh)
O=C(CCc1nnc2ccc(N3CCCCC3)nn12)NCC1CCN(Cc2ccc(F)cc2)CC1	Pf growth 96h 10.4µM, Pf growth 48h inconclusive
CC(=O)Nc1cccc(C(=O)/C=C/c2ccc[nH]2)c1	Shiga inhibitor 53.6, Cycloheximide cs 26.4

From PubChem
